Where “and” joins values, the source holds several entries; their conditions need not be identical. Identical values can stand only once.
The compounds below were run on HT29 sg-Ctrl (RNF43 wildtype) (assay: cell viability activity relative to DMSO (negative = inhibition); higher = more viable cells (less growth inhibition)). Conditions: 5 µM; 96 h.
Method: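 Broad Repurposing Library primary screen at a single dose of 5 uM. HT29 sg-Ctrl and HT29 RNF43 G659fs CRISPR-edited isogenic cells were seeded at 2500 cells/well in 384-well plates in duplicate and treated for 96 h. Viability was read by CellTiter-Glo and reported as % activity relative to DMSO, with MG132 as the positive control (negative = growth inhibition).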

Row | Compound | cell viability activity
1 | CCN(CC)CCOc1ccc(C(=C(Cl)c2ccccc2)c2ccccc2)cc1 | -97.9%
2 | CC(C)[C@](O)(c1ccc2cc(OC(F)F)c(OC(F)F)cc2c1)c1c[nH]nn1 | 9.17%
3 | CC(C)C[C@H](NC(=O)[C@H](CCc1ccccc1)NC(=O)CN1CCOCC1)C(=O)N[C@@H](Cc1ccccc1)C(=O)N[C@@H](CC(C)C)C(=O)[C@@]1(C)CO1 | -96.6%
4 | Cc1ccc([N+](=O)[O-])cc1S(=O)(=O)N(C)/N=C/c1cnc2ccc(Br)cn12 | -94.4%
5 | CCCS(=O)(=O)Nc1ccc(F)c(C(=O)c2c[nH]c3ncc(Cl)cc23)c1F | -47.2%
6 | Cn1cnc2c(F)c(Nc3ccc(Br)cc3Cl)c(C(=O)NOCCO)cc21 | -70.6%
7 | Nc1ccc2cc3ccc(N)cc3nc2c1 | -47.4%
8 | Cc1[nH]nc2ccc(-c3cncc(OC[C@@H](N)Cc4ccccc4)c3)cc12 | -90.7%
9 | CON(C)C(=O)N1N=C(c2cc(F)ccc2F)S[C@@]1(CCCN)c1ccccc1 | -69.7%
10 | Cc1nc(Nc2ncc(C(=O)Nc3c(C)cccc3Cl)s2)cc(N2CCN(CCO)CC2)n1 | -60.3%
11 | O=C1NC(=O)[C@@H](c2cn3c4c(cccc24)CCC3)[C@@H]1c1c[nH]c2ccccc12 | -61.7%
12 | CCC[C@H](NC(=O)/C(C#N)=C/c1cccc(Br)n1)c1ccccc1 | -92.4%
13 | COc1cccc2c1C(=O)c1c(O)c3c(c(O)c1C2=O)C[C@@](O)(C(=O)CO)C[C@@H]3O[C@H]1C[C@H](N)[C@H](O)[C@H](C)O1 | -89.6% and -89.8% and -68.3%
14 | CN(Cc1cnc2nc(N)nc(N)c2n1)c1ccc(C(=O)N[C@@H](CCC(=O)O)C(=O)O)cc1 | -66%
15 | COC(=O)Nc1nc2cc(C(=O)c3ccc(F)cc3)ccc2[nH]1 | -51.2%
16 | COc1ccc2[nH]c(C(=O)c3ccccc3)cc2c1 | -55.7%
17 | CCOc1cc2ncc(C#N)c(Nc3ccc(OCc4cccc(F)c4)c(Cl)c3)c2cc1NC(=O)/C=C/CN(C)C | -28.1%
18 | CCCCc1oc2ccc(NS(C)(=O)=O)cc2c1C(=O)c1ccc(OCCCN(CCCC)CCCC)cc1 | -91.7%
19 | COc1ccc(-c2ccc3c(N4CCOC[C@@H]4C)nc(N4CCOC[C@@H]4C)nc3n2)cc1CO | -55.9%

Row | Compound | cell viability activity
20 | C#Cc1cccc(Nc2ncnc3cc(OC)c(OCCCCCCC(=O)NO)cc23)c1 | -71%
21 | Cc1cnc(Nc2ccc(F)cc2Cl)nc1-c1c[nH]c(C(=O)N[C@H](CO)c2cccc(Cl)c2)c1 | -76%
22 | CCCCC/N=c1\ccn(Cc2ccccc2)c2ccccc12 | -45.4%
23 | Cc1nnc(C[C@@H]2C=C(c3ccc(Cl)cc3)c3ccccc3-n3c(C)nnc32)o1 | -64.7%
24 | O=C(/C=C\n1cnc(-c2cc(C(F)(F)F)cc(C(F)(F)F)c2)n1)NNc1cnccn1 | -69.8%
25 | CN(C)Cc1c(C(=O)NCCOc2ccc(C(=O)NO)cc2)oc2ccccc12 | -85.2%
26 | O=C(NC[C@H](O)CO)c1ccncc1Nc1ccc(I)cc1F | -91.2%
27 | CC(C)(C)CC(C)(C)c1ccc(OCCOCC[N+](C)(C)Cc2ccccc2)cc1 | -97.2%
28 | CCn1cc(-c2ccnc3[nH]c(-c4cccc(CN(C)C)c4)cc23)c(-c2ccc(NC(=O)N(C)C)cc2)n1 | -63.8%
29 | COC(=O)c1ccccc1-c1c2ccc(=N)cc-2oc2cc(N)ccc12 | -37.4%
30 | CNc1ncc2cc(-c3cc(NC(=O)NCCC(C)(C)C)c(F)cc3C)c(C)nc2n1 | -58.9%
31 | C[C@@H](CN1CC(=O)NC(=O)C1)N1CC(=O)NC(=O)C1 | -44.6%
32 | CC(C)N(C[C@H]1O[C@@H](n2cnc3c(N)ncnc32)[C@H](O)[C@@H]1O)[C@H]1C[C@@H](CCc2nc3cc(C(C)(C)C)ccc3[nH]2)C1 | -26.5%
33 | CC1=NN(c2ccc(C(=O)O)cc2)C(=O)/C1=C\c1ccc(-c2cc(C)c(C)cc2[N+](=O)[O-])o1 | -79.6%
34 | c1cc(Nc2cc(C3CC3)[nH]n2)nc(Nc2ccc3nc[nH]c3c2)n1 | -65.9%
35 | CN1CCc2c(c3ccccc3n2Cc2ccccc2)C1 | -56.9%
36 | OC1(c2ccc(Cl)c(C(F)(F)F)c2)CCN(CCCC(c2ccc(F)cc2)c2ccc(F)cc2)CC1 | -60.6%
37 | O=C1/C(=C/c2ccccc2)C(NC2CCCCC2)c2ccccc21 (configuration not stated) | -74.6%

Source: the supplement of paper PMC9177965
